# According to PubChem BioAssay (NCATS):
# Inconclusive results are not listed. Where a call stands in place of a potency, no number is given. The source made the active and inactive calls. Unless noted, calls follow the shape of the dose curve; as a rule, active = well fitted curve in the direction sought with a large enough effect; inconclusive = small, poorly fitted or top-dose-only effect, or another doubt; inactive = no such curve, though single readings can be large; an effect the other way counts as inactive or inconclusive.
# Tests used:
# [1] = Cytotoxicity counterscreen for NFkB agonists and antagonists (AID 624476); settings: NFkB reporter cell line viability counterscreen; series mostly up to 46.1 µM;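 also: cells exposed to compound for 48 hours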
# [2] = qHTS Assay for Identification of Small Molecule Agonists for NFkB Signaling Pathway. (AID 624478); settings: NFkB pathway reporter cell assay, agonist mode, cells co-stimulated with 10 pM TNF alpha; series mostly up to 46.1 µM;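 also: compounds tested together with TNF alpha at its EC50 of 10 pM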
# Method in brief: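 Read-out: 460/530 nm emission at 405 nm excitation after 2 h LiveBLAzer loading; ME-180 NFkB-bla reporter cells exposed 5 h at 37 C to compounds with 10 pM TNF alpha final.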
# [3] = Cell Proliferation Assay against the HBL1 Cell Line (AID 651646); settings: HBL1 DLBCL cells; at 46.1 µM (top of the series) unless noted;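 also: cells exposed to compound for 48 h before reading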
# Method in brief: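 HBL1, 500 cells/well, RPMI no phenol red + 5% FBS; cpd pinned, 48 h 37C/5% CO2; CellTiter-Glo, 15 min RT, luminescence. % activity: DMSO = 100%, bortezomib 9.2 uM final = 0%.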
# [4] = Cell Proliferation Assay against the TMD8 Cell Line (AID 651645); settings: TMD8 DLBCL cell line proliferation/viability; at 46.1 µM (top of the series) unless noted;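 also: cells exposed to compound for 48 h before reading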
# Method in brief: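 500 TMD8 cells/well, RPMI + Glutamax, no phenol red, 5% FBS; cpd added immediately; 48 h, 37C, 5% CO2; CellTiter-Glo, luminescence. Controls: DMSO = 100%, bortezomib 9.2 uM final = 0%.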
# [5] = Cell Proliferation Assay against the TMD8 Cell Line (Caspase readout at 8 hrs) (AID 651713); settings: TMD8 lymphoma cells, caspase activation luminescence; series mostly up to 46.1 µM
# Method in brief: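 Apoptosis readout: caspase 3/7 luminescence (Caspase-Glo), 15 min RT. Cells: TMD8, 500/well, RPMI + 5% FBS, no phenol red. Exposure 8 h, 37C. % activity vs DMSO = 0, bortezomib 9.2 uM final = 100.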
# [6] = Cell Proliferation Assay against the TMD8 Cell Line (Caspase readout at 16 hrs) (AID 651712); settings: TMD8 lymphoma cells, caspase activation luminescence; series mostly up to 46.1 µM; also: potency is read from the fitted curve at half-maximal effect
# Method in brief: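 Caspase-Glo luminescence after 16 h compound exposure of TMD8 cells, 37 °C, 5% CO2. Medium: RPMI without phenol red, 5% FBS. Normalisation: DMSO = 0%, bortezomib 9.2 uM final = 100%.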
# [7] = qHTS Assay for Identification of Small Molecule Antagonists for NFkB Signaling Pathway. (AID 624479; calls by dose curve; also: potency is read from the fitted curve at half-maximal effect); settings: NFkB pathway reporter cell assay, antagonist mode; series mostly up to 38.3 µM
Compound,Potency [1],outcome [2],"viability, percent of control [3]",viability (% of control) [4],Potency [5],Potency [6],Potency [7]
c1ccc(-c2nn3c(c2-c2ccnc4cc(OCCN5CCOCC5)ccc24)CCC3)nc1,inactive,inactive,77.9%,–,–,–,–
CCOc1ccc(Cc2cc([C@@H]3O[C@H](CO)[C@@H](O)[C@H](O)[C@@H]3O)ccc2Cl)cc1,inactive,inactive,94.2%,87.2%,inactive,–,–
CCCn1c(=O)c2[nH]c(C34CC5CC3C[C@@H](C5)C4)nc2n(CCC)c1=O,inactive,inactive,60.2%,30.5%,inactive,18.7 µM (active),–
C[C@]1(c2nc3c(C(N)=O)cccc3[nH]2)CCCN1,inactive,inactive,89.5%,57.1%,inactive,–,–
CCOc1cc(N2CCC(O)CC2)ccc1Nc1ncc2c(n1)N(C)c1ccccc1C(=O)N2C,inactive,inactive,29%,–,–,–,–
COCCNCCCn1c(C(=O)CF)c(-c2ccc(C)cc2)c2c(N)ncnc21,inactive,–,86.2%,75.8%,inactive,inactive,inactive
CC1(C)CNc2cc(NC(=O)c3cccnc3NCc3ccncc3)ccc21,inactive,inactive,86%,49.2%,inactive,–,–
Cc1cc(SCc2sc(-c3ccc(C(F)(F)F)cc3)nc2C)ccc1OCC(=O)O,–,inactive,114%,88.2%,–,–,–
OCCC#Cc1nc(-c2ccc(F)cc2)c(-c2ccncc2)n1CCCc1ccccc1,–,inactive,55.3%,67.4%,–,–,14.9 µM (active)
O=C(Nc1cccnc1)N1CCC(Cc2cccc(Oc3ccc(C(F)(F)F)cn3)c2)CC1,–,inactive,46.1%,–,–,–,–
COc1cc(F)c(F)c(Nc2ccc(I)cc2F)c1NS(=O)(=O)C1(C[C@H](O)CO)CC1,–,inactive,62.4%,69.3%,–,–,5.95 µM (active)
COc1cc(Nc2ncc3c(n2)-c2ccc(Cl)cc2C(c2c(F)cccc2OC)=NC3)ccc1C(=O)O,–,inactive,53%,–,–,–,inactive
Cc1ccc(-n2nc(C(C)(C)C)cc2NC(=O)Nc2ccc(OCCN3CCOCC3)c3ccccc23)cc1,inactive,inactive,65.5%,–,inactive,–,–
NC(=O)c1ccc(-c2nc(-c3ccc4c(c3)OCCO4)c(-c3ccccn3)[nH]2)cc1,inactive,inactive,105%,83.2%,inactive,inactive,–
CC(C)(C)OC(=O)CN(Cc1ccc(Cl)cc1)Cc1ccc([N+](=O)[O-])s1,–,inactive,47%,7.07%,inactive,–,inactive
C/C(=C\C(=O)Nc1ccccc1C(=O)O)c1ccc2ccccc2c1,–,inactive,70.3%,53.7%,inactive,–,–
COc1ccc(COc2cc3oc(=O)c4cc(C(C)O)ccc4c3cc2OC)cc1 (stereo not given),–,–,45.7%,–,–,inactive,inactive

Compound,Potency [1],outcome [2],"viability, percent of control [3]",viability (% of control) [4],Potency [5],Potency [6],Potency [7]
Cc1cc(C=c2sc3nc4ccccc4n3c2=O)c(C)n1-c1ccccc1,–,inactive,43.7%,43.9%,–,inactive,inactive
Cc1cccc(-c2nn(C(=S)Nc3ccccc3)cc2-c2ccnc3ccccc23)n1,inactive,inactive,94.2%,60.3%,inactive,–,–
COc1cc2nccc(Oc3ccc(NC(=O)NC4CC4)c(Cl)c3)c2cc1C(N)=O,–,inactive,83.1%,30.4%,–,–,18.8 µM (active)
CCOc1ccn(-c2ccc(F)cc2)c(=O)c1C(=O)Nc1ccc(Oc2ccnc(N)c2Cl)c(F)c1,–,inactive,68.6%,–,–,–,16.8 µM (active)
CC[C@H](Nc1ncnc2nc[nH]c12)c1nc2cccc(F)c2c(=O)n1-c1ccccc1,–,inactive,68.9%,19.3%,inactive,–,inactive
O=C(O)c1ccc(-c2c[nH]c3ccc(-c4ccccc4)cc23)cc1C1CCCC1,–,inactive,93.3%,83.2%,inactive,inactive,14.9 µM (active)
CCOc1cc(C=C2C(=O)N(c3ccccc3)N=C2C)cc(Cl)c1OCC(=O)OC,inactive,inactive,46.9%,–,–,–,–
O=C(OCC#CCSc1nnc(-c2ccc3ccccc3c2)o1)c1cc2ccccc2s1,inactive,–,86.3%,90%,–,–,inactive
CCC(C)(C)C(=O)O[C@H]1C[C@@H](C)C=C2C=C[C@H](C)[C@H](CC[C@@H]3C[C@@H](O)CC(=O)O3)[C@H]21,–,–,94.3% [at 15.4 µM],–,–,–,–
CN(C)C(=O)c1ccc(S(=O)(=O)c2ccc(NC(=O)[C@@](C)(O)C(F)(F)F)c(Cl)c2)cc1,–,inactive,86.5%,73%,inactive,inactive,inactive
CN(C)c1ccc(Nc2nc(N)n(C(=O)c3c(F)cccc3F)n2)cc1,–,inactive,46.5%,28.9%,inactive,–,14.9 µM (active)
CN(C)c1ccc(C2Nc3ccc4ccccc4c3C3=C2C(=O)CC(C)(C)C3)cc1Br (stereo not given),inactive,inactive,69.1%,64.8%,inactive,–,–
Nc1cccc(S(=O)(=O)N2CCCN(S(=O)(=O)c3ccc4c(c3)OCCO4)CC2)c1,inactive,inactive,78.2%,–,–,inactive,–
Cc1c(CCOc2ccc(C(=O)O)cc2)c2cc(Cl)ccc2n1C(c1ccccc1)c1ccccc1,–,inactive,34.4%,–,inactive,–,–
CNC(=O)c1ccc(N2C(=S)N(c3ccc(C#N)c(C(F)(F)F)c3)C(=O)C2(C)C)cc1F,inactive,inactive,83.2%,78.7%,inactive,–,–
CS(=O)(=O)Oc1ccc2c(NC(N)=O)c(C(=O)c3ccc(Cl)cc3Cl)oc2c1,inactive,inactive,78.9%,84.9%,inactive,–,–
